# Source: PubChem (National Center for Advancing Translational Sciences (NCATS))
# DT40 TDP1 CPT – growth inhibition of DT40 Tdp1-/-;hTDP1 cells with camptothecin (screen for TDP1 inhibitors); AID 686979; chicken DT40 Tdp1-/-;hTDP1 cells + 20 nM CPT, ATP luminescence, 48 h; Potency, µM (highest dose often 46.2 µM), actives largely listed as inhibitors; 12% of 420,000 active; also: nearly all actives have a fitted effect of over 55% in size
#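 Cell growth measured by CellTiter-Glo luminescence after a minimum 48 h, 37 C compound exposure with 20 nM CPT in Tdp1-knockout DT40 cells stably expressing hTDP1, seeded 400/well; qHTS titration format.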
# Gal4-VP16 FLuc – inhibits Gal4-VP16 luciferase reporter, ROR gamma counter-screen; Drosophila S2 Gal4-VP16 UAS-luciferase, luminescence, 20 h; Potency, µM (top dose mostly 53.6 µM), actives largely listed as inhibitors; 3.5% of 310,000 active;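 also: Gal4-VP16 expression switched on by copper sulfate through the metallothionein promoter; nearly all actives have a fitted effect of over 50% in size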
# IL1B secr inh – blocks inflammasome-driven IL-1 beta release; 4.7% of 360,000 active; THP-1 LPS/ATP IL-1B secretion, AlphaLISA, 16 h; active compounds read low; AID 743279; activity change, % at 57.5 µM; in the data active = activity change below about -50%; inconclusive = mostly about -30% to -49%
#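 Secreted IL-1B measured by AlphaLISA bead assay after 16 h compound exposure of THP-1 cells; compounds (final up to 57.5 uM) added 1 h before LPS (250 ng/mL) and ATP (1.25 mM) stimulation; lower signal means less secretion.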
# TDP1 cell noCPT – qHTS for Inhibitors of human tyrosyl-DNA phosphodiesterase 1 (TDP1): qHTS in cells in absence of CPT; DT40 Tdp1-/- hTDP1 cells, no CPT, ATP luminescence, 48 h; Potency, µM (doses to about 46.2 µM), usual class: inhibitors; 15% of 420,000 active; AID 686978, 2013; also: nearly all actives have a fitted effect of over 55% in size
#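 Readout: luminescence from CellTiter-Glo after 30 min in the dark at RT. Cells: DT40 Tdp1-/- with stable hTDP1, 400/well. Exposure: compounds alone, ≥48 hr, 37 °C.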
# RORg inh – inhibitors of mouse ROR gamma transcriptional activity; 5.4% of 310,000 active; P51450; Potency, µM (doses to about 53.6 µM), hits mostly inhibitors; Drosophila S2 Gal4-RORgamma UAS-luciferase reporter, 20 h; also: nearly all actives have a fitted effect of over 60% in size
# Target sequence (P51450 whole entry, looked up, the tested form may be a part): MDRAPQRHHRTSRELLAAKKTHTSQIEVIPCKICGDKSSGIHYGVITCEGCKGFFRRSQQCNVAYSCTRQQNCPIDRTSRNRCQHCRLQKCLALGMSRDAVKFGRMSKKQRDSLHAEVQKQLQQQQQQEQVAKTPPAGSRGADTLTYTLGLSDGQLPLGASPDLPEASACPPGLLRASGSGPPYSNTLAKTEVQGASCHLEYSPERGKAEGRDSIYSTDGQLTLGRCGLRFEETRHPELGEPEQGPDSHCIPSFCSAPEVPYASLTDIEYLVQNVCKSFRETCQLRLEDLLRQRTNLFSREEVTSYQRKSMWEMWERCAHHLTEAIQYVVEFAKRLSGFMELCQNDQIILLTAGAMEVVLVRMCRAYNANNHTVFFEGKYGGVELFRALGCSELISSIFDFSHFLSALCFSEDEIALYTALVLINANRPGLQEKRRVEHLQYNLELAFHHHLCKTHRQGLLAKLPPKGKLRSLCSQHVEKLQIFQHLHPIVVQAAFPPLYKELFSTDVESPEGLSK
#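 In this cell-based reporter format, copper sulfate (700 uM final) drives Gal4–ROR gamma fusion expression from a metallothionein promoter in Drosophila Schneider cells; compounds preincubated 1 hr, reporter read after 20 hr at ambient temperature.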
# ELG1 repair inh – blocks ELG1-dependent DNA repair in HEK293T cells; HEK293T ELG1-luciferase reporter, luminescence, 16 h; DNA damage induced by 5-fluorouridine; Potency, µM (top dose mostly 46.1 µM), actives largely listed as inhibitors; 2.3% of 330,000 active; AID 504467; also: nearly all actives have a fitted effect of over 55% in size
#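 Reporter activity after DNA damage by 5-fluorouridine is monitored. Compound-treated cells incubate 16 hr at 37 °C, then ONE-Glo is added for 30 min before luminescence reading.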
# Hits are given with their value; - = inactive; ? = inconclusive; . = no result shown; ! = not confirmed by another sample; [ ] = another dose, or the depositor's remark. A selection: hits, their analogues and other compounds. The true share with any hit is near 21%. Unless noted, calls follow the shape of the dose curve; as a rule, active = well fitted curve in the direction sought with a large enough effect; inconclusive = small, poorly fitted or top-dose-only effect, or another doubt; inactive = no such curve, though single readings can be large; an effect the other way counts as inactive or inconclusive.
SMILES,DT40 TDP1 CPT,Gal4-VP16 FLuc,IL1B secr inh,TDP1 cell noCPT,RORg inh,ELG1 repair inh
CCC(=O)N1Cc2cc(C(=O)NCC(F)(F)F)nc(-c3cccc(-c4cncnc4)c3)c2[C@@H]1CCO,20.6µM,.,-,?,.,.
CC(C)=CCC/C(C)=C/CO/N=C1/C[C@@H](O)[C@@H](O)[C@@H]2[C@@H]3C(=O)N(C4CCCCC4)C(=O)[C@H]3CC[C@H]12,.,-[10 µM],.,.,-[10 µM],.
Cc1ccc(S(=O)(=O)c2nc(-c3cccs3)oc2SCC(N)=O)cc1,-,-,-,-,-,-
Cc1cccc(CNc2ncc(-c3cccc([N+](=O)[O-])c3)n2C)c1,?,-,-,16µM,-,-
COC(=O)c1scc(C#N)c1N/N=C(\C#N)S(=O)(=O)c1ccc(Cl)cc1,4.1µM,-,-,4.6µM,?,?
CSc1cccc(NC(=O)Cn2ncn3c(cc4ccccc43)c2=O)c1,-,.,.,?,.,.
O=C(COC(=O)CCC(=O)c1ccc(F)cc1)NCc1ccccc1Cl,-,.,-,-,.,-
CCN1CCc2nc3sc(C(=O)c4ccccc4)c(N)c3cc2C1,2.59µM,.,.,3.66µM,.,.
COc1cc2c(cc1OC)C(c1cccc(F)c1)CC(=O)N2 (stereo not drawn),-,-,-,?,-,-
Cc1ccsc1/C=N\NC(=O)c1ccc2c(c1)OCO2,?,?,-,?,7.1µM,?
CCOc1ccc2oc(-c3ccccc3)c(C(N)=O)c2c1,-,-,-,-,-,-
COc1ccc(Cn2ccc3nc(C)c(C(=O)N4CCN(c5ccc(F)cc5)CC4)cc3c2=O)cc1,23µM,.,.,15µM,.,.
CC(=O)c1ccc(NC(=O)c2sc3nc(N4CCOCC4)c4c(c3c2N)CCCC4)cc1,?,-,-,21µM,-,?
CC(=O)Nc1ccc(C(=O)N2CCCC(c3cc(C(=O)Nc4ccccc4Cl)no3)C2)cc1 (stereo not drawn),?,.,-,?,.,.
CCCNC(=O)c1ccc2c(c1)C1C3CCC(C3)C1C(c1ccccc1)N2 (stereo not drawn),20.6µM,-,?,?,-,?
CN(Cc1ccccc1)Cc1c(O)ccc2ccccc12,?,-,-,-,-,-
Cc1ccc2[nH]c(=O)c(CN(C(=O)c3cccc(Cl)c3)C(C)(C)C)cc2c1,-,.,.,?,.,.
COc1ccccc1-n1cnc(N)c1C(=O)c1ccccc1,9.2µM,-,-,8.2µM,-,?
CCOC(=O)c1c(C)oc2ncnc(Nc3ccc(F)cc3Cl)c12,-,.,.,-,.,.
COc1cccc(N2CCN(C(=O)c3ccc(CS(=O)c4ccccc4Cl)o3)CC2)c1 (stereo not drawn),0.0291µM,-,-,0.0052µM,-,-
Cc1ccc(S(=O)(=O)Nc2cc3c4c(c2)C(C)C(=O)N4CCC3)cc1 (stereo not drawn),-,.,-,?,.,-
COc1cccc(-c2nc(=S)c3c(n2Cc2ccco2)CCCC3)c1,16µM,-,-,?,?,?
C/C(=N/NC(=O)c1cc(-c2ccc(Cl)s2)[nH]n1)c1ccco1,-,-,.,?,-,-
O=C(NCCS(=O)(=O)N1CCN(c2ccc(F)cc2)CC1)C12CC3CC(CC(C3)C1)C2,18µM,.,-,16µM,.,?
CCOC(=O)C1CCCN(S(=O)(=O)c2ccc3ccccc3c2)C1 (stereo not drawn),-,-,-,?,-,?
SMILES,DT40 TDP1 CPT,Gal4-VP16 FLuc,IL1B secr inh,TDP1 cell noCPT,RORg inh,ELG1 repair inh
COc1ccc(CC(=O)Nc2sccc2C#N)cc1S(=O)(=O)N1CCOCC1,-,.,-,-,.,-
S=C(Nc1ccc(Oc2ccc(NC(=S)NC3CCCCC3)cc2)cc1)NC1CCCCC1,?,?,-,?,1µM,-
CN(C)c1ccc(-c2csc(C(O)(c3ccccc3)C(F)(F)F)n2)cc1 (stereo not drawn),10.3µM,.,-,7.31µM,.,.
COc1ccc2c(C)nc(Nc3nc(C)c(C)c(=O)[nH]3)nc2c1,4.6µM,2.8µM,-100,2.9µM,5µM,?
Cc1nc(NC(=O)c2ccccc2)sc1-c1csc(Nc2ccc(Cl)cc2Cl)n1,.,-,.,.,-,?
COCc1cc(/C=N\NC(=O)c2ccc(Cl)cc2)ccc1OC,-,-,-,-,-,-
O=S(=O)(Nc1cccc2cccnc12)c1ccc2ccccc2c1,.,0.631µM,.,.,5.62µM,.
N#CC(=Nc1cccc(F)c1)C1=C(O)c2ccccc2C1=O,-,.,-,-,.,.
C[C@@H]1CN([C@H](C)CO)C(=O)c2c(c3ccccc3n2C)-c2ccccc2CO[C@H]1CN(C)Cc1ccc(C(F)(F)F)cc1,?,.,?,21µM,.,.
CCOC(=O)CNC(=O)CSc1ccc2nnc(-c3ccc(F)cc3)n2n1,-,-,-,-,-,-
CCCSc1nc2sc3c(c2c(=O)[nH]1)CC(C)CC3 (stereo not drawn),?,-,-,16µM,-,-
Fc1ccc(-c2cn3cc(C(F)(F)F)cc(Cl)c3n2)cc1,-,-,-,-,-,?
CN(CC(=O)Nc1ccc(OC(F)(F)F)cc1)C1CCCCC1,?,-,?,-,-,-
Cc1ccccc1OC1(C)CCN(Cc2ccc(-c3ccccn3)cc2)C1 (stereo not drawn),?,.,-,?,.,.
COc1cc(OC)cc(C(=O)Nn2cc(C(=O)Nc3ccc(F)cc3F)c3ccccc3c2=O)c1,13µM,-,-,?,-,?
O=C(/C=C/c1ccccc1Cl)OCC(=O)N1CCc2ccccc21,-,.,-,-,.,.
COc1cc(C(=O)N/N=C(\c2ccccc2)c2ccccn2)cc(OC)c1OC,2.6µM,1.3µM,-,2.6µM,1.3µM,?
CCOC(=O)c1ccccc1NC(=O)COc1ccccc1,-,-,-,-,-,-
Cc1csc(C(C#N)C(=O)c2cc3ccccc3o2)n1 (stereo not drawn),?,-,-,?,10µM,?
COc1cccc(CN2CCC(C(=O)N3CCN(Cc4ccc5c(c4)OCO5)CC3)CC2)c1,?,-,-,-,-,-
CN1c2ccccc2C2(C)CCCC3=Cc4cc([N+](=O)[O-])cc([N+](=O)[O-])c4OC312 (stereo not drawn),15µM,?,-,23µM,-,-
COC(=O)[C@]12CCCCC=C1N(CCC1=CCCCC1)C(=O)[C@H](CC(=O)NCc1ccc(C)o1)C2,?,.,-,?,.,.
